Screens as filed in PubChem.
Compounds with a hit are over-represented: about 8.3% of the library has one in this group of screens.
MCF10A rerep: induces DNA re-replication in MCF 10a normal breast cells. Potency, µM (highest dose often 46.1 µM), for the others: at the highest dose activity, positive = re-replication, hits mostly activators. 2.9% of 350,000 active. MCF 10A DNA re-replication, Hoechst nuclear intensity, 48 h; also: potency is read from the fitted curve at half-maximal effect; % of control where 0% means no effect; nearly all actives have a fitted effect of over 50% in size
Giardia kill: Giardia lamblia killing | Giardia lamblia trophozoite viability | 0.15% of 340,000 active | activity change, % at 7.66 µM, hits read low | AID 540267; in the data active = activity change below about -80%; inconclusive = between about -30% and that limit;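 also: parasites exposed to compound for two days anaerobically before the ATP read; % is scaled to controls: 0 for no effect and ±100 for the full control effect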
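Trophozoites 100 cells/well + cpd; 48 hrs, 37 deg C, anaerobic. ATPLite 1-Step added, 15-30 min RT, luminescence read (ATP-based viability).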
RORg inh: blocks mouse ROR gamma transcriptional activity; Potency, µM (doses to about 53.6 µM), without a hit: at the top dose activity change, negative = inhibition, usual class: inhibitors; P51450; AID 2551; 5.4% of 310,000 active; Drosophila S2 Gal4-RORgamma UAS-luciferase reporter, 20 h; also: potency is read from the fitted curve at half-maximal effect; % is scaled to controls: 0 for no effect and ±100 for the full control effect; nearly all actives have a fitted effect of over 60% in size
Target sequence (P51450 whole entry, looked up, the tested form may be a part): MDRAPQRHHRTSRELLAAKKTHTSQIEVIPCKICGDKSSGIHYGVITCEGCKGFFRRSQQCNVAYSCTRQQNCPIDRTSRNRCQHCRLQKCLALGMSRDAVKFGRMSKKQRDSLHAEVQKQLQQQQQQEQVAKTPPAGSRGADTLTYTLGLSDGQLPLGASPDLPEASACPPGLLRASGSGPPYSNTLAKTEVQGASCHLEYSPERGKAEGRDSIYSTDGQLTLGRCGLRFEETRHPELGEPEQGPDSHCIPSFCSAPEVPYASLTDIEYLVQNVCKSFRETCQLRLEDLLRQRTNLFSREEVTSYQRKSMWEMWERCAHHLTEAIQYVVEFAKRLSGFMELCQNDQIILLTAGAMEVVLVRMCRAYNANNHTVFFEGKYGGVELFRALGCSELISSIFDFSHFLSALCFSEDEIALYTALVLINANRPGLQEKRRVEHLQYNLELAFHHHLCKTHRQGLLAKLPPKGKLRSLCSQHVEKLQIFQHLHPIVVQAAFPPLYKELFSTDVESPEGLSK
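Drosophila S2 cells stably expressing Gal4-DBD/mouse RORγ fusion under metallothionein promoter plus UAS-luciferase; compound 1 h, then 700 uM CuSO4 induction for 20 h at ambient temperature; inhibition read as reduced luminescence.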
SW480 rerep: induces DNA re-replication in SW480 colon adenocarcinoma cells. SW480 DNA re-replication, Hoechst DNA content imaging, 48 h. Potency, µM (titrated, usually from 46.1 µM), for inactives: at the top dose re-replication activation, hits mostly activators. 1.8% of 340,000 active; also: potency is read from the fitted curve at half-maximal effect; % of control where 0% means no effect; nearly all actives have a fitted effect of over 55% in size
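Hoechst fluorescence of nuclei (405 nm excitation, 500-530 nm emission) measured by plate-scanning imager after 48 hr compound exposure at 37 C; re-replication scored as increased number of nuclei with elevated intensity.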
BCR signal inh: blocks chronic active B-cell receptor signaling; AID 493014; 0.05% of 340,000 active; Potency, µM (titrated, usually from 46.1 µM), for the others: at the top dose activity change, negative = inhibition, most hits filed as inhibitors; ABC-DLBCL IkBa-CBG/CBR reporter, luminescence ratio, 4 h; active = well fitted inhibition curve with a large enough effect in the signal ratio, with a control signal flat, not every such curve was filed as active; inconclusive = small, poorly fitted or top-dose-only effect, or effect the other way, or a change in a side signal; the % refers to the signal ratio;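 also: potency is read from the fitted curve at half-maximal effect; plate controls were basal doxycycline-induced cells for no effect and cells given 10 µM MG132 for full effect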
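Compounds up to 46 uM were incubated four hours with TMD8 cells whose green CBG68 luciferase is fused to IkappaBalpha; red CBR luminescence normalised the signal, and concentration-effect curves were fitted to fusion, red and ratio data.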
Gal4-VP16 FLuc: counter-screen for ROR gamma inhibitors: Gal4-VP16 reporter | 3.5% of 310,000 active | Potency, µM (doses to about 53.6 µM), for the others: top-dose activity, negative = inhibition, actives largely listed as inhibitors | Drosophila S2 Gal4-VP16 UAS-luciferase, luminescence, 20 h;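 also: Gal4-VP16 expression switched on by copper sulfate through the metallothionein promoter; potency is read from the fitted curve at half-maximal effect; % is scaled to controls: 0 for no effect and ±100 for the full control effect; nearly all actives have a fitted effect of over 50% in size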
* marks the source's active call; other numbers are inactive results; ? = inconclusive; . = not tested or not shown; [ ] = another dose, or the depositor's remark. Unless noted, calls follow the shape of the dose curve; as a rule, active = well fitted curve in the direction sought with a large enough effect; inconclusive = small, poorly fitted or top-dose-only effect, or another doubt; inactive = no such curve, though single readings can be large; an effect the other way counts as inactive or inconclusive.

SMILES | MCF10A rerep | Giardia kill | RORg inh | SW480 rerep | BCR signal inh | Gal4-VP16 FLuc
O=C(COc1ccc(Br)cc1Br)NC(=S)N1CCCc2ccccc21 | 4.7% | 4.4 | 1.8% | 10.9% | ? | 5.8%
CC(Cc1ccccc1)NC(=O)CC(c1ccccc1)c1ccccc1O (centres undefined) | 2.6% | -2.8 | 9.8% | 9.7% | 2.1% | -0.4%
COc1ccc(/C=N/NC(=O)c2ccncc2)cc1COc1ccc(NC(C)=O)cc1 | ? | -3.3 | 7.6% | ? | ? | 21.7%
CC(C)(C)N(Cc1ccccc1)C(=O)COC(=O)c1ccc(S(=O)(=O)N2CCOCC2)cc1 | -2.0% | -10.4 | . | -4.9% | -3.0% | .
O=[N+]([O-])c1ccc(OCC2CC(c3ccccc3)=NO2)cc1 (centres undefined) | ? | -1.6 | 16.8% | 16.4µM* | ? | -3.1%
CCCn1nnc(NC(=S)NC(=O)/C=C/c2ccc(Cl)cc2)n1 | 2.0% | 5.3 | 5.01µM* | -10.4% | -1.9% | -20.5%
Nc1nonc1-n1nnc(C(=O)N/N=C/c2ccc(Cl)cc2Cl)c1CN1CCCC1 | -2.8% | 3.9 | -3.3% | 3.66µM* | ? | -7.1%
O=C(Cn1cnc2cc([N+](=O)[O-])ccc2c1=O)Nc1ccc2c(c1)OCO2 | -11.3% | -12.4 | 5.3% | -4.1% | ? | -7.1%
Cc1ccccc1NC(=S)N/N=C1\CC(C)(C)Oc2ccc(O)cc21 | 16.3% | -2.7 | ? | 18.7% | ? | -7.9%
CCOc1ccc(-c2[nH]ncc2Oc2ccccc2OCC)c(O)c1 | -4.4% | 15.0 | 10µM* | 12.9% | -13.9% | ?
CC(C)(C)c1ccc(C(=O)NNC(=S)NC(=O)c2cccnc2)cc1 | 8.9% | 14.9 | 2.82µM* | 14.6µM* | ? | ?
Cc1ccc(NC(=O)/C=C2\NC(=O)CS2)cc1 | 0.9% | -25.5 | ? | -17.8% | ? | -5.8%
Cc1ccc2sc(N3CCN(C(=O)CCS(=O)(=O)c4ccc(Cl)cc4)CC3)nc2c1C | . | . | . | . | 0.0% | .
Clc1ccc2c(N/N=C/c3ccc(Br)cc3)ccnc2c1 | 2.59µM* | -95.6* | 6.31µM* | 18.4µM* | ? | 7.08µM*
Cc1ccc(C)c(N2CCN(C(=O)CCc3nc(-c4ccccc4F)no3)CC2)c1 | 16.4µM* | 22.9 | . | 2.7% | -4.6% | .
CSc1ccccc1OCc1cc(C(=O)N2CCc3c(Cl)cccc3C2)no1 | 8.8% | -16.8 | 12.6µM* | -17.9% | 2.0% | ?
CCCCn1c(-c2cccc(Br)c2)nc2cc3[nH]c(=O)c(C(C)C)nc3cc21 | 18.4µM* | 4.6 | -13.8% | ? | ? | -1.8%
Cc1ccccc1C(=O)Nc1cccc(NC(=S)NC(=O)c2cccs2)c1 | ? | 18.4 | ? | 7.0% | ? | ?
O=C(Nc1ccccn1)c1ccc2c(c1)OCCO2 | 9.8% | -28.2 | 10µM* | ? | ? | 1.8%
Cc1cc(NC(=S)Nc2ccccc2)ccc1Br | 1.3% | 5.9 | 10µM* | ? | ? | ?
CCOc1ccc(-c2[nH]ncc2Oc2ccccc2OC)c(O)c1 | 6.7% | -13.8 | 15.8µM* | 12.1% | -3.1% | ?
NC(=S)Nc1cc2ccccc2c2ccccc12 | 2.1% | -9.1 | 11.2µM* | -2.9% | 3.0% | ?
Cc1ccccc1C(=O)Nc1nnc(-c2ccc(C(C)(C)C)cc2)s1 | ? | -1.6 | -17.1%[10 µM] | ? | -4.8% | -18.2%
CCc1ccccc1NC(=S)NC1CC2CCCC(C1)N2Cc1cccs1 (centres undefined) | 0.1% | -18.9 | 11.2µM* | -6.8% | -0.1% | ?
NC(=S)N/N=C/c1cccc(O)c1O | 2.6% | -7.8 | 7.08µM* | ? | -8.3% | ?
SMILES | MCF10A rerep | Giardia kill | RORg inh | SW480 rerep | BCR signal inh | Gal4-VP16 FLuc
Clc1ccc(-c2nc3sccn3c2/C=N/OCc2ccc(Cl)c(Cl)c2)cc1 | . | . | 20.4% | . | . | -9.0%
CC(C)(C)c1ccc(O)c(O)c1 | ? | 15.2 | ? | ? | -8.8% | ?
CC(=O)OCC[C@H](NS(=O)(=O)OCC(Cl)(Cl)Cl)c1ccccc1 | 16.3% | 9.1 | -25.0% | -5.0% | ? | -4.5%
CCn1ccnc1CN1CCc2c([nH]c3ccccc23)C1CC(C)C (centres undefined) | 11.4% | 11.0 | 3.16µM* | -1.2% | ? | 7.94µM*
COC(=O)c1c(C)oc2ccc(N(C(=O)c3ccncc3)S(=O)(=O)c3ccc(C)cc3C)cc12 | 14.6µM* | 1.4 | ? | 23.5% | ? | 4.47µM*
COc1cccc(CNc2ccc(N3CCCCC3)cc2)c1OC | ? | 11.4 | ? | ? | -2.8% | ?
O=C(/C=C/c1cccs1)Nc1scc(-c2ccccc2)c1C(=O)O | 29.1% | ? | 10µM* | 5.6% | ? | 12.6µM*
COc1ccc(C(=O)Nc2ccnn2C2CCN(CCC(C)c3ccc(C)o3)CC2)cc1 (centres undefined) | 11.5% | -5.9 | 14.7% | -3.1% | 1.8% | -4.3%
Cc1ccc(C2=[N+]([O-])C3(CCCCC/C3=N\NC(N)=O)N(O)C2(C)C)o1 (centres undefined) | -10.0% | -13.6 | 1.2% | -3.8% | ? | -23.6%
O=C(c1cnn2c(C(F)F)cc(-c3ccccc3)nc12)N1CCc2ccccc21 | 6.6% | -0.4 | 11.4% | -1.5% | -0.4% | 7.9%
CC(Oc1ccc(Cl)cc1Cl)C(=O)NN=C1CCN(C)CC1 (centres undefined) | 17.3% | 13.6 | 7.08µM* | 9.2% | -2.0% | 10µM*
CC(C)(C)C(=O)c1sc2nc(-c3cccs3)cc(C(F)(F)F)c2c1N | -0.9% | 1.7 | 10µM* | -1.6% | 0.2% | -8.7%
O=C(Nc1ccc(-c2nc3ncccc3o2)cc1)c1ccc([N+](=O)[O-])o1 | 2.91µM* | -93.7* | -38.4% | 2.31µM* | ? | ?
COc1ccc(S(=O)(=O)N(C)c2ccc(C(=O)Nc3cccnc3)cc2)cc1OC | -1.5% | 5.2 | 36.0% | -22.7% | -0.5% | 1.4%
CNC(=O)c1c(NC(=O)c2nc3ccccc3s2)sc2c1CCC2 | . | . | 7.08µM* | . | ? | 8.91µM*
CCc1nc(SCC(=O)Nc2cc(C)ccc2OC)c2c(C)c(C)sc2n1 | 18.5% | -2.5 | -17.5% | -3.6% | 1.1% | 2.0%
Cc1cc(=O)oc2cc(OCc3ccc(C(=O)OCC(=O)Nc4ccc(N(C)C)cc4)cc3)ccc12 | -13.5% | 3.3 | 13.3% | 2.4% | ? | -8.4%[10 µM]
COc1ccc(/C=N/NC(=O)c2ccc(NC(C)=O)cc2)cc1COc1ccc(F)cc1F | 2.3% | 11.0 | 11.2µM* | -5.9% | ? | 10µM*
N#C/C(=C/c1ccc(-c2ccccc2)o1)c1nc(-c2cccs2)cs1 | ? | -11.3 | ? | 3.6% | 5.5% | 0.1µM*
O=C(N/N=C/c1ccco1)c1ccccc1OCc1ccccc1Cl | 0.6% | -7.7 | -10.5% | -5.7% | ? | -9.5%
Cc1cc(OCC(=O)Nc2ccncc2)c(C)cc1Br | -1.6% | -6.2 | ? | -0.9% | ? | 12.6µM*
COc1ccc2c(c1)c(/C=N/Nc1nc3ccccc3[nH]1)c(C)n2C | 20.6µM* | 25.2 | 3.55µM* | ? | 15.8µM* | 15.8µM*
